Measurements taken from PubChem BioAssay (NCATS).
Results filed as inconclusive are left out. Unmarked numbers belong to inactive results. Calls follow the shape of the dose curve; as a rule, active = well fitted activation curve with a large enough effect in the main read-out, with a control signal flat (not every such curve was filed as active); inconclusive = small, poorly fitted or top-dose-only effect, or effect the other way, or a change in a side signal; inactive = flat fitted curve, though single readings scatter.

target: 3',5'-cyclic-AMP phosphodiesterase 4B (Homo sapiens) (UniProt Q07343); assay: qHTS Assay for Inhibitors of PDE-IV (AID 607); details: HEK293 ACTOne CNG channel cells, membrane potential fluorescence; series mostly up to 22.9 µM; activation (PDE inhibition): at the top concentration; also: % of control where 0% means no effect
Sequence (Q07343 whole entry, looked up): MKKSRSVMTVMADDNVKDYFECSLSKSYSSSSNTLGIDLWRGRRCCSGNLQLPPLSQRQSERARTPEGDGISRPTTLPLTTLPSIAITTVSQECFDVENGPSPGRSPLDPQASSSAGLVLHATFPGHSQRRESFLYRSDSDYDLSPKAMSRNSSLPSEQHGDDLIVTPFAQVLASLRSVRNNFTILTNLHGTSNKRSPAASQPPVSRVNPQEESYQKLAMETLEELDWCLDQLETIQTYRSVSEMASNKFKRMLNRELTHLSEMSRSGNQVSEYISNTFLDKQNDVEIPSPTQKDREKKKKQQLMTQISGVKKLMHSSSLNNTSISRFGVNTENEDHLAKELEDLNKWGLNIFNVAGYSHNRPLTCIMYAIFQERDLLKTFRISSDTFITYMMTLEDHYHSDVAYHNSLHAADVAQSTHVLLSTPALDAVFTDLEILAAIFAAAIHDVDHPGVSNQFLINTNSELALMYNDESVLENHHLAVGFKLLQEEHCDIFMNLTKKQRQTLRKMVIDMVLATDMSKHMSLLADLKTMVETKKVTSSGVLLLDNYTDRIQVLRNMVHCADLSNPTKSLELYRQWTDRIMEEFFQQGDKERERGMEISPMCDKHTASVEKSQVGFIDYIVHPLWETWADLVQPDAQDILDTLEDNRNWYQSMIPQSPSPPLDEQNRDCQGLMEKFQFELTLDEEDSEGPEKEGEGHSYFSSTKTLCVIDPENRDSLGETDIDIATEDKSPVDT
How it was run: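 Cell-based read-out of cAMP via a modified cyclic nucleotide-gated channel and membrane potential dye (535/590 nm) in HEK293 cells expressing PDE4 endogenously. Compounds tested up to 22.9 uM final; 100 uM RO 20-1724 reference.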

Row | SMILES | activation (PDE inhibition)
1 | O=C(O)c1cccc(C(=O)O)c1S(=O)Cc1ccccc1 (centres undefined) | 5.6%
2 | CC(C)NCC[C@@H](O)c1cc2ccccc2o1 | -4.07%
3 | CCn1c2ccccc2c2nnc(NCCCO)nc21 | 0.671%
4 | Nc1cccc2cc(S(=O)(=O)Nc3ccc(C(=O)O)cc3)ccc12 | 5.41%
5 | O=C(O)CSc1ncccc1[N+](=O)[O-] | 12.6%
6 | O=C(O)/C=C(/C(=O)O)[C@]12CCN3CC4=CCO[C@@H]5CC(=O)N[C@@H]1[C@H]5[C@H]4C[C@H]32 | -4%
7 | CCSC[C@@H](N)C(=O)O | -5.03%
8 | N#CC1(Nc2ccc(-c3ccc(NC4(C#N)CCCC4)cc3)cc2)CCCC1 | -4.48%
9 | C/C(=N/O)[C@@H]1C[C@H](CC(=O)O)C1(C)C | 6.65%
10 | ClC(Cl)(Cl)C(N1CCN(c2ccccc2)CC1)N1CCN(c2ccccc2)CC1 | -3.22%
11 | O=C(O)CC[C@]1(C(=O)O)CCC(=O)c2ccccc21 | 5.78%
12 | [N-]=[N+]=NC[C@@H]1O[C@@H](n2cnc3c(N)ncnc32)[C@@H]2O[C@@H]21 | -12.4%
13 | O=C(O)COc1c(Cl)cc(Cl)c2cccnc12 | 3.13%
14 | CN(C)c1ccc(C2N([C@H](C#N)c3ccc(N(C)C)cc3)CCCN2[C@@H](C#N)c2ccc(N(C)C)cc2)cc1 (some centres undefined) | 12.1%
15 | C#CCOCCCC(=O)O | -1.59%
16 | CCC(C)(C)c1ccc(Oc2cccc(C(=O)O)c2)cc1 | 9.2%
17 | Cc1cc([N+](=O)[O-])c(C)c(Br)c1C | 2.66%
18 | CC1=C[N+](=O)c2ccccc2[N+]1=O | 2.62%
19 | Nc1ncnc2nc(N3CCN(CCO)CC3)[nH]c12 | -5.71%
20 | C[C@H]1CN(CCO)CCN1c1ccccc1 | 4.38%

Row | SMILES | activation (PDE inhibition)
21 | C(=Nc1cnc2ccccc2c1)c1ccc2ccccc2n1 | 6.04%
22 | Nc1ncnc2nn([C@H]3O[C@@H](CO)[C@@H](O)[C@H]3O)nc12 | 7.92%
23 | CCOC(=O)[C@@H](O)Cc1cnc2ccccc2n1 | -2.02%
24 | COc1ccc2c3c([nH]c2c1)[C@H]1C[C@@H]2[C@@H](C[C@@H](O)[C@H](OC)[C@H]2C(=O)O)CN1CC3 | 3.81%
25 | N[C@@H](CSCc1ccc(I)cc1)C(=O)O | -3.52%
26 | Cc1ncc(CN=Cc2ccc(Cl)cc2)c(N)n1 | 6.44%
27 | Nc1nc(-c2ccc3ccccc3c2)cc(-c2cc(-c3ccc4ccccc4c3)nc(N)n2)n1 | -9.89%
28 | Nc1ncnc2c1nc(-c1ccccc1)n2[C@H]1O[C@@H](CO)[C@@H](O)[C@H]1O | 4.87%
29 | OC[C@@H](O)CNc1ncnc2ccccc12 | 2.92%
30 | O=C(NCc1cccnc1)[C@@H]1[C@@H](C(=O)O)[C@H]2CC[C@@H]1O2 | 0.826%
31 | Nc1nc(-c2ccccc2)c(-c2ccccc2)c(-c2nc(N)nc(-c3ccccc3)c2-c2ccccc2)n1 | -4.42%
32 | C[C@@]1(CCOCc2ccccc2)NC(=O)NC1=O | 1.27%
33 | O=C(O)[C@H]1CC=CC[C@@H]1C(=O)Nc1cccc(O)c1 | 1.24%
34 | Oc1ccc2ccccc2c1C=NCc1c(O)ccc2ccccc12 | 11.6%
35 | O=C(O)CSc1cc(-c2ccccc2)nc2ccccc12 | 5.33%
36 | C[C@@H](CSC(=N)N)C(N)=O | -14.7%
37 | COc1ccc2[nH]c3cc4c(=O)c5cc(OC)ccc5[nH]c4cc3c(=O)c2c1 | -4.21%
38 | S=C(S)NCCN1CCNCC1 | 9.62%
39 | Cc1cc(C)c2nc3c(c([C@H](O)[C@@H]4CCCCN4)c2c1)CC/C3=C/c1ccc(Cl)cc1 | 19.2%
